# An excerpt weighted towards active compounds, which were near 2.7% of everything screened.
# MITF act: activators of MITF-driven TRPM1 promoter reporter, primary screen, cell-based, SK-MEL-5, luciferase, single point. SK-MEL-5 TRPM1-promoter luciferase, 24 h; % of positive control, neutral wells = 0. activation, % at 12.5 µM. hit rate 0.75% among 300,000;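 active = mean activation of at least 80% with every replicate also reaching 80%; inconclusive = mean reaches 80% but some replicate falls short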;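 note: 0% = neutral control wells and 100% = parthenolide positive control wells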
# F508del corr: F508del CFTR correction, initial screen, CFBE line, single point | AID 720511, 2013 | hit rate 0.36% among 350,000 | CFBE cells, YFP halide quenching; stimulated with forskolin plus potentiator P3; % fluorescence drop versus neutral controls | activity (quench increase), % at 7.58 µM;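 active = mean added fluorescence quench of at least 8% versus neutral control, with both replicates also reaching 8%; inconclusive = only one of the mean or replicate conditions met; inactive = mean below 8% and not both replicates reaching 8%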;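 note: cells transiently co-express mutant CFTR-F508del with the halide-sensitive YFP; corrector assay measuring rescue of mutant channel to the surface after 24 h compound exposure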
# Wnt act: Wnt/beta-catenin pathway activators, primary screen, cell-based, plate reader, single point; Wnt/beta-catenin reporter cell assay, activator; activation, % at 9.35 µM; hit rate 1.2% among 300,000; in the data active = activation above about 30%, passing the limit was not always enough; inconclusive = no clear call, values can overlap the other calls;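 note: 0% = neutral control wells and 100% = positive control wells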
# HIV Env fusion: inhibitors of HIV-1 Env-driven cell-cell fusion, primary screen, HeLa-JRFL effector, CEM21 target cells, luciferase. inhibition, % at 12.3 µM. hit rate 1.1% among 360,000. AID 651610, 2012;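 active = mean replicate inhibition score of at least 50 and every replicate individually at or above 50; inconclusive = only one of the two criteria met; inactive = mean below 50 and not all replicates reaching 50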;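 note: 0% = plate neutral controls and 100% = maraviroc near 300 nM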
# INS-1E GSIS act: GLuc luminescence reporter in INS-1E cells, primary screen for activators of glucose-dependent secretion of insulin | INS-1E GLuc reporter insulin secretion, 2-3 h | activation, % at 16.6 µM | hit rate 0.61% among 370,000 | AID 743287, 2014;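 active = lowest replicate activation of at least 40%, so every replicate reaches that level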;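 note: 0% = median of neutral control wells and 100% = median of IBMX positive control wells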
# An asterisk follows results filed as active; u = inconclusive; x = not tested or not shown; ! = repeats disagree; [ ] = dose if it differs, or a comment.
SMILES,MITF act,F508del corr,Wnt act,HIV Env fusion,INS-1E GSIS act
C[C@H](CO)N1C[C@H](C)[C@@H](CN(C)Cc2ccncc2)Oc2ccc(NC(=O)Nc3ccc(F)cc3)cc2CC1=O,x,-2.8,x,x,2.4
COc1ccc(CCN2C(=O)CC(Cc3ccccc3)C2=O)cc1OC (stereo unspecified),-2.0,1.2,1.8,9.4,70.2*
O=C(COC(=O)c1cccc(Br)c1)NC1CCCCCCC1,x,-1.6,-0.2,58.3*,-11.8
C[C@@H]1CN([C@@H](C)CO)C(=O)c2cc(NS(=O)(=O)c3cccs3)ccc2O[C@@H](C)CCCCO[C@H]1CN(C)CC1CCCCC1,x,4.7,x,-32.9[16.7 µM],14.4
CCOC(=O)c1sc(NC(=O)c2ccc(Cl)s2)cc1C,63.0,1.4,24.5,-51.7,-6.7
COc1cccc(NC(=O)c2cc3ccccc3oc2=O)c1,x,4.0,-1.3,-114.3,20.8
C[C@@H]1CN([C@@H](C)CO)C(=O)c2ccccc2-c2ccccc2CO[C@H]1CN(C)CC1CC1,x,3.0,x,9.6[16.7 µM],10.1
COc1ccc(C(=O)Nc2ccccc2C(=O)NCC2CCCO2)cc1 (stereo unspecified),14.2,2.2,-0.6,5.0,52.2*
Clc1cccc(-c2ccc(-c3nc4ccccn4c3NCc3ccccc3)cc2)c1,18.6,2.0,31.2*,-73.7,x
O=C1[C@H](Cc2ccccc2)NCC=CC[C@@H](c2ccco2)N1Cc1ccccc1,-3.8,0.7,-0.7,33.3,-11.4
COC(=O)c1c(NC(=O)c2ccc(C)o2)sc2c1CCCCC2,x,x,52.2*,-70.1,1.2
O=C(Nc1cccc(F)c1)c1cc(S(=O)(=O)N2CCC(C(=O)O)CC2)ccc1F,-1.8,x,x,76.7*,x
C[C@H](CO)N1C[C@H](C)[C@@H](CN(C)CC2CCCCC2)Oc2ccc(NC(=O)CCC(F)(F)F)cc2C1=O,x,1.3,x,-0.5[16.7 µM],8.1
C[C@@H](CO)NC(=O)c1ccc2c3n(nc2c1)-c1ccccc1CO3,5.6,1.7,8.8,-110.2,6.7
CNC(=O)C[C@H]1CC[C@@H]2[C@H](COc3ccc(NC(=O)c4cscn4)cc3C(=O)N2C)O1,x,0.8,x,-8.3[16.7 µM],3.7
Cn1c(CNc2ccc(Br)cc2)nc2ccccc21,u,1.2,39.6*,-105.3,-13.8
CC(=O)Nc1ccc2c(c1)CC(=O)N(C)C[C@@H](C)[C@H](CN(C)C)O2,x,x,x,x,0.6
COc1ccc(C(=O)C2CCN(C(=O)c3ccc(C)cc3)CC2)cc1,-25.6,x,-3.5,85.9*,x
CCNC(=O)C[C@@H]1CC[C@@H]2[C@@H](COc3ccc(NC(=O)Cc4cccs4)cc3C(=O)N2C)O1,x,1.6,x,74.8*[16.7 µM],6.0
c1coc(-c2nc3c4ccccc4ccn3c2Cc2ccsc2)c1,x,0.6,9.9,63.4*,-1.4
Cc1ccc2cc(C#N)c(NCCNC(=S)NCCCN(C)C)nc2c1C,-61.4,1.1,0.0,3.5,13.9
COc1cccc(/C=C/C(=O)NNC(=O)c2ccccc2)c1OC,15.9,-1.1,33.8*,-26.4,-15.1
Cc1ccc(C(=O)NCCN2CCOCC2)cc1,11.3,1.8,-1.6,x,-1.8
CC(NC(=O)CN(C)CC(=O)Nc1ccc(Cl)c(C(F)(F)F)c1)c1ccccc1 (stereo unspecified),-12.7,2.1,-1.0,102.6*,-28.3
COc1cccc(C(=O)Nc2cccc(-c3ccc(N4CCOCC4)nn3)c2)c1OC,u,4.4,28.2,-24.2,-1.6
SMILES,MITF act,F508del corr,Wnt act,HIV Env fusion,INS-1E GSIS act
O=C(C[C@@H]1CC[C@@H]2NC[C@@H](O)COC[C@H]2O1)Nc1ccccc1,x,-1.1,x,x,-0.7
COc1ccc2c3c(n(C)c2c1)[C@H](CO)N(C)CC31CN(S(=O)(=O)c2cccc(F)c2)C1,x,-2.6,x,x,-9.4
O=S(=O)(N[C@H]1CC[C@@H](CCn2cc(-c3cccc(F)c3)nn2)O[C@@H]1CO)c1ccc(F)cc1,x,2.1,x,22.5[16.7 µM],-18.3
CCOc1ccc(CCNC(=O)/C=C/c2ccco2)cc1OCC,19.6,2.0,34.3*,15.7,17.5
NC(=O)NC(=O)COC(=O)c1ccccc1Oc1ccccc1,0.0,x,x,x,x
CCCNC(=O)N1CC2(CCN(Cc3ccccn3)CC2)c2c(n(C)c3cc(OC)ccc23)[C@@H]1CO,x,-1.1,x,x,16.0
Cc1cc2n(n1)SC(Nc1cccc3ccccc13)N2 (stereo unspecified),0.8,x,47.1*,16.1,x
Cc1ccc2nc(-c3ccc4c(c3)OCCO4)cn2c1,x,12.1*,-18.4,34.0,6.3
O=C(CSc1ccccn1)c1ccc2c(c1)OCO2,x,x,47.3*,-110.9,x
CC1(CCC(=O)O)C(=O)CCC2C1CCC1(C)C2CCC1(C)O (stereo unspecified),7.5,-3.5,33.2*,1.2,-4.1
O=C(O)c1cc(/C=C/c2ccc(N3CCOCC3)c([N+](=O)[O-])c2)nc2ccccc12,-1.1,2.7,34.0*,-6.0,24.5
CN1c2ccc(-c3cccc(C#N)c3)cc2[C@H]2[C@H](CCN2C(=O)C2CCC2)[C@H]1CO,x,3.3,x,x,-42.3
CN(C(=O)[C@H]1O[C@@H](n2cnc(C(N)=O)n2)[C@H](O)[C@@H]1O)c1ccccc1,x,-1.5,-1.2,-80.5,187.4*
COc1cccc(-c2ccc3c(c2)O[C@@H](CN(C)Cc2ccncc2)[C@@H](C)CN([C@H](C)CO)S3(=O)=O)c1,x,-2.4,x,12.5[16.7 µM],-15.7
CC(C)CC#Cc1ccc2c(c1)O[C@@H](CN(C)S(=O)(=O)c1ccc(F)cc1)[C@@H](C)CN([C@H](C)CO)S2(=O)=O,x,-1.5,x,61.7*[16.7 µM],5.5
C/C=C/c1ccc([C@H]2[C@@H](CO)N(C(=O)COC)[C@@H]2CNC(=O)CC)cc1,x,8.3*,x,x,-2.3
CCOc1ncccc1C(=O)OCC(=O)c1cc(C)n(Cc2ccco2)c1C,41.3,x,46.3*,-70.7,-7.4
CC(C)(C)OC(=O)NCCCC[C@H](NC(=O)c1nc[nH]c1C(=O)NCc1ccccc1)C(=O)OC(C)(C)C,-2.7,-0.3,-7.2,-21.2,x
C[C@@H]1CN([C@@H](C)CO)C(=O)c2ccccc2-c2ccccc2CO[C@@H]1CN(C)C(=O)Nc1ccc2c(c1)OCO2,x,-0.1,x,59.0*[16.7 µM],-10.8
C[C@@H]1CN([C@@H](C)CO)C(=O)c2cccc(NS(=O)(=O)c3cn(C)cn3)c2O[C@@H]1CN(C)C(=O)Nc1cccc2ccccc12,x,-1.2,x,x,0.6
CNC(=O)c1cc(NC(=O)CCn2nc(-c3ccc(C)cc3)c3ccccc3c2=O)ccc1OC,x,-1.4,2.7,62.4*,10.9
CCOC1=C2[C@H](c3ccc(CC)cc3)N(S(=O)(=O)c3ccc(C)cc3)C[C@H]2C(C#N)(C#N)C(C#N)(C#N)C1,x,-2.0,-0.2,-90.8,-11.5
